Screening results deposited in PubChem BioAssay by The Scripps Research Institute Molecular Screening Center.
PPARg SRC-2 ag: PPARgamma-driven SRC-2 recruitment agonism; PPARgamma LBD-SRC-2 recruitment, biochemical; activation, % at 8 µM; 200,000 compounds, 0.34% hits; in the data active = activation above about 22%;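 also: 0% = vehicle and 100% = reference agonist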
Target sequence (P37231 whole entry, looked up, the tested form may be a part): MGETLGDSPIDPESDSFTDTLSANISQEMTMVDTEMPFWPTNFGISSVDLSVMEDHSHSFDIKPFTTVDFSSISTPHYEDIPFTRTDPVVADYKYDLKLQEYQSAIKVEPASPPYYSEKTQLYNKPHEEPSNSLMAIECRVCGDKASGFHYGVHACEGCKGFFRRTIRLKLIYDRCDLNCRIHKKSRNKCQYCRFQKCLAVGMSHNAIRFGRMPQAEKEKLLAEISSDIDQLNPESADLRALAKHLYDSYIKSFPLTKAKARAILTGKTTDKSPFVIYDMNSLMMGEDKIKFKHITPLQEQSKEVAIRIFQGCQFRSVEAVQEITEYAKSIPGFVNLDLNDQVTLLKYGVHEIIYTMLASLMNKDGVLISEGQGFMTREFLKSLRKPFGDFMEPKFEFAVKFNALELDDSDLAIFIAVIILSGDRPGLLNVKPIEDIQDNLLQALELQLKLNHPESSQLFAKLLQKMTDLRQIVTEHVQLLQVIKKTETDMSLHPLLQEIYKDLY
TR-FRET SRC-2 ct: flags TR-FRET format artefacts in PPARgamma SRC-2 recruitment agonist screen. TR-FRET artefact counter-screen; hits give high values. TR-FRET ratio at 8 µM. 200,000 compounds, 0.4% hits. AID 1049
SRC1 TRFRET art: TR-FRET artefact, counter-screen to PPARgamma/SRC-1 agonist assay | TR-FRET detection artefact counter-screen, emission ratio; hits give high values | TR-FRET ratio at 8 µM | 99,000 compounds, 0.34% hits; in the data active = TR-FRET ratio above about 2300
SRC3 TRFRET art: flags TR-FRET format artefacts in PPARgamma SRC-3 recruitment agonist screen. 99,000 compounds, 0.39% hits. TR-FRET artefact counter-screen, PPARgamma/SRC-3 format; hits give high values. AID 1048. TR-FRET ratio at 8 µM
PPARg SRC1 recr: PPARgamma-driven SRC-1 recruitment agonism; PPARgamma-SRC-1 coactivator recruitment biochemical assay; AID 631; P37231; 200,000 compounds, 0.41% hits; activation, % at 8 µM; in the data active = activation above about 19%;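 also: 0% = DMSO and 100% = reference agonist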
PPARg SRC-3 ag: agonists of human PPARgamma SRC-3 coactivator recruitment; activation, % at 8 µM; P37231; AID 731; biochemical PPARgamma/SRC-3 coactivator recruitment assay; 200,000 compounds, 0.26% hits; in the data active = activation above about 23%;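 also: 0% = DMSO and 100% = reference agonist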
The depositor's hits bear a star; . = no result given. The list is not random: actives were taken first. Their share in the collection is about 0.9%. Rule as the data show it, unless noted: active = TR-FRET ratio above about 2000; inactive = the rest.

SMILES	PPARg SRC-2 ag	TR-FRET SRC-2 ct	SRC1 TRFRET art	SRC3 TRFRET art	PPARg SRC1 recr	PPARg SRC-3 ag
Cc1cc(C(=O)NCC(=O)OCC(=O)Nc2ccc(OC(F)F)cc2)ccc1[N+](=O)[O-]	-7.2	1327	1693	1472	-3.4	-2.9
Nc1ccc(-c2cn3cccnc3n2)cc1	8.9	1474	1719	2118*	0.8	12.1
O=C(COc1ccc(/C=N/NC(=O)c2cc3ccccc3o2)cc1Br)Nc1ccccc1	63.0*	3281*	.	.	5.8	9.0
CCOC(=O)c1c(NC(=O)Cc2cccs2)sc(C(=O)NC2CCCC2)c1C	2.4	1550	.	.	1.3	34.5*
Cc1cc(C(=O)N/N=C/c2ccc(O)c([N+](=O)[O-])c2)n[nH]1	9.1	1578	2220	1716	4.0	8.5
CCN(C(=O)COC(=O)/C=C/c1ccccc1)C1CCCCC1	-6.7	1483	1799	1447	-1.6	0.6
O=C(Nc1ccccc1)c1sc(N2CCOCC2)nc1-c1ccccc1	13.4	1762	2033	1655	5.7	7.4
COc1ccc(C(C)(C)C)cc1NC(=O)Cn1cnnn1	6.8	1826	1957	1637	5.4	0.7
O=C(O)CCC(=O)Nc1cccc(C(=O)Nc2ccc(Br)cc2)c1	-9.6	1565	1893	1559	6.9	2.0
COc1ccc(-c2cc(-c3cccs3)c(C#N)c(SCC(=O)NCc3ccccc3OC)n2)cc1	-2.8	1559	.	.	27.3*	-5.8
CCCSc1ncnc2c1oc1ccccc12	1.9	1525	.	.	7.0	4.1
Cc1ccn2c(C=O)c(-c3ccc(F)cc3)c(C=O)c2c1	3.0	1712	2154	1598	4.2	2.2
O=C(CCSCc1ccccc1Cl)NCc1cccs1	1.7	1617	2618*	1723	27.9*	-4.7
Cc1ccc(S(=O)(=O)N2CCCCC2)cc1NC(=O)Cn1c(=O)cnc2ccccc21	-0.9	1587	1795	1660	1.4	4.2
CC(=O)c1ccc(NC(=O)Nc2ccc(Br)cc2C)cc1	4.5	1492	1843	1169	-8.3	2.2
O=C(N/N=C/c1cccs1)c1ccc(NC(=O)c2ccccc2Cl)cc1	-2.4	1642	1581	1574	-6.8	-1.9
O=C(COc1cccc(Cl)c1)Nc1nc(-c2ccc(S(=O)(=O)N3CCOCC3)cc2)cs1	11.4	2278*	.	.	11.2	21.0
CCCCNC(=O)CSc1nc2ccccc2n1S(=O)(=O)c1ccc(Cl)cc1	-0.4	1627	1668	1560	-3.9	3.6
NC(N)=Nc1nc(CSCC/C(N)=N/S(N)(=O)=O)cs1	6.9	1766	1933	1747	21.6*	6.1
CC(=O)Nc1ccc(-n2nnnc2SCC(=O)NCc2cccs2)cc1	5.7	1559	1673	1568	-4.0	1.0
c1ccc(-n2ncc3c2ncn2nc(-c4ccco4)nc32)cc1	46.6*	2763*	.	.	12.5	14.7
Cn1c(=O)cc(OCC(=O)NCCCN2CCN(Cc3ccccc3)CC2)c2ccccc21	7.6	1472	.	.	3.4	3.6
Cc1cc(C(=O)N/N=C/c2cccc([N+](=O)[O-])c2O)n[nH]1	18.2	1799	2259	2114*	8.1	4.4
CCCCc1ccc(C2C(C#N)=C(N)SC(N)=C2C#N)s1	4.3	1742	.	.	21.0*	8.4
CCCCCn1c(CN2CCN(C(=O)OCC)CC2)nc2c1c(=O)n(C)c(=O)n2C	4.6	1465	.	.	-7.9	8.0
SMILES	PPARg SRC-2 ag	TR-FRET SRC-2 ct	SRC1 TRFRET art	SRC3 TRFRET art	PPARg SRC1 recr	PPARg SRC-3 ag
N#Cc1cc(Oc2cccc3cccnc23)c(-n2nnc3ccccc32)cc1C#N	3.4	1613	.	.	5.2	5.1
CC(Nc1ccc(Cl)cc1)c1cc(Cl)ccc1O (stereo not drawn)	3.9	1301	.	.	1.2	7.0
COc1ccc2[nH]c(=S)[nH]c2c1	12.6	1534	.	.	4.7	10.5
Cc1onc(-c2ccccc2)c1C(=O)Nc1nc(-c2ccccc2)cs1	1.5	2194*	.	.	0.8	5.8
CCN(CC)c1ccc2cc(-c3nc4ccccc4[nH]3)c(=O)oc2c1	4.9	1621	.	.	26.2*	9.0
O=C1COc2ccc(C(=O)COC(=O)C3CCN(S(=O)(=O)c4cccs4)CC3)cc2N1	12.2	1626	.	.	10.0	16.8
Cc1cc(C)cc(-n2c(C)cc(/C=N/NC(=O)c3ccncc3)c2C)c1	3.8	1986*	2092	1610	0.8	1.2
Cc1ccc(C)c(N2N=C(C(=O)Nc3nccs3)CCC2=O)c1	10.6	1568	1464	1571	0.0	1.6
COC(=O)c1ccccc1NC(=O)c1cc(-c2ccc(O)cc2)on1	3.5	1632	.	.	34.6*	6.0
Cn1c(C(=O)OCC(=O)NCc2ccco2)cc2sccc21	1.7	1382	.	.	-3.7	-2.0
CN(C)S(=O)(=O)c1ccc(N2CCCC2)c(C(=O)Nc2nc3c(ccc4ccccc43)s2)c1	10.1	2069*	2112	2179*	1.5	6.6
CCCCC(=O)Nc1nc2ccc3nc(C)sc3c2s1	6.8	1978*	.	.	-4.5	-0.4
Cc1c(C(=O)OCC(=O)c2ccc3c(c2)OCCO3)oc2ccccc12	-4.0	2066*	.	.	7.5	-1.2
O=C(c1ccccc1)N1CCSC1=S	-2.8	1438	.	.	-2.7	-4.3
Cc1ccc(OCC(=O)NC(=S)Nc2ccc3c4c(cccc24)CC3)cc1	-3.8	1680	2107	1684	0.3	-0.7
O=S(=O)(Nc1ncn[nH]1)c1ccc(Cl)cc1	-2.1	1597	.	.	-4.1	-3.3
O=C1C(=O)c2ccc(-c3ccccc3)cc2-c2ccccc21	-2.6	1525	.	.	0.8	-3.2
COc1cc2c(cc1OC)C(C(=O)Nc1cc(OC)c(OC)c(OC)c1)C(c1cccnc1)N(C)C2=O (stereo not drawn)	-11.1	1495	1585	1359	-4.3	-1.4
COc1ccc(-c2cc(-c3cccs3)c(C#N)c(SCC(=O)NCc3ccccc3)n2)cc1	5.8	1693	.	.	39.4*	4.7
O=C(NCc1n[nH]c(=S)n1-c1ccc(Br)cc1)c1ccc(S(=O)(=O)N2CCOCC2)cc1	22.3*	1713	1728	1445	5.4	3.7
O=C(CCSc1ccc(Br)cc1)Nc1cccnc1	3.0	1482	1859	1475	-1.2	-3.0
Cc1ccc(NS(=O)(=O)c2ccc(OCC(=O)NCc3cccnc3)cc2)cc1	26.9*	1614	1921	1701	1.8	4.2
Cc1cccc2nc(-c3ccccc3)nc(N3CCC(O)(c4ccc(Cl)cc4)CC3)c12	12.6	2045*	2070	1816	2.7	9.2
Cc1ccc(-c2csc3ncnc(-n4nnc5ccccc54)c23)cc1	-8.1	1648	1803	2064*	-5.2	3.1
CCOc1ccc(-n2c3nc4ccccc4nc3c3c(=O)n(Cc4ccco4)cnc32)cc1	7.2	1566	.	.	45.2*	84.0*
